# Measurements from PubChem BioAssay (NCATS).
# Values joined by “and” are separate entries in the source; they are usually repeats but may differ in a detail not shown here. Identical values can stand only once. Results filed as inconclusive are left out. Where a call stands in place of a potency, no number is given. Active and inactive are the calls of the source. Calls come from the whole dose curve.
# Key:
# [1] = Cytotoxicity counterscreen for inhibitors of SARS-CoV-2 cell entry (AID 1645845); note: nearly all actives have a fitted effect of over 50% in size
# Procedure, shortened: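 HEK293-ACE2 cells (Expi293F stably expressing human ACE2) seeded overnight, then compound for 1 h plus 48 h at 37C. Viability as ATP content by luminescence; normalized to wells with cells and media-only wells.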
# [2] = Primary qHTS to identify inhibitors of SARS-CoV-2 cell entry (AID 1645846); conditions: activity change, negative = inhibition: at 57.1 µM (top of the series) unless noted; note: nearly all actives have a fitted effect of over 45% in size; note: potency is the fitted concentration of half-maximal effect
# Procedure, shortened: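 HEK293-ACE2 (Expi293F, stable hACE2), 1500 cells/well, o/n 37C; cpd 23 nL pin, 1 h; MLV-PP w/ SARS-CoV-2-S (Wuhan-Hu-1, Δ19 C-term); 48 h 37C; Bright-Glo luminescence; normalized vs S-PP and bald PP.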
Compound,Potency [1],Potency [2],"activity change, negative = inhibition [2]","activity change, negative = cytotoxicity [1]"
CNC(=O)c1cnn(-c2nc(N)c3ncn([C@@H]4O[C@H](CO)[C@@H](O)[C@H]4O)c3n2)c1,inactive,inactive,–,–
O=S1(=O)OC(c2ccc(O)cc2)(c2ccc(O)cc2)c2ccccc21,inactive,–,4.87%,–
C#C[C@]1(O)CC[C@H]2[C@@H]3CCC4=CC(=O)CC[C@@H]4[C@H]3CC[C@@]21C,inactive,–,3.31%,–
CC(C)(C)C(=O)OCOC(=O)[C@@H]1N2C(=O)[C@@H](NC(=O)[C@H](N)c3ccccc3)[C@H]2SC1(C)C,inactive,–,-12.4%,–
OCCN1CCN(CCCN2c3ccccc3C=Cc3ccccc32)CC1,inactive,–,-17.2%,–
C[N+]1(CC2COC(c3ccccc3)(c3ccccc3)O2)CCCCC1 (configuration not stated),inactive,–,1.26% [at 27.1 µM],–
NCCc1ccc(O)c(O)c1,inactive,–,-18% and -6.68%,–
CN(C)CCC(c1ccccc1)c1ccccn1 (configuration not stated),inactive,–,-4.85%,–
C[C@]12CC[C@@H]3c4ccc(O)cc4CC[C@H]3[C@@H]1CC[C@@H]2OC(=O)CCC1CCCC1,inactive,–,-19.7%,–
COCCc1ccc(OCC(O)CNC(C)C)cc1 (configuration not stated),inactive,–,-1.24%,–
NS(=O)(=O)c1cc2c(cc1Cl)NC(CSCc1ccccc1)=NS2(=O)=O,inactive,–,-3.7%,–
NC(N)=N/N=C/c1c(Cl)cccc1Cl,inactive,–,-25.8%,–
CN(C)CCN(Cc1cccs1)c1ccccn1,inactive,–,-3.24%,–
CC(C)(Oc1ccc(CCNC(=O)c2ccc(Cl)cc2)cc1)C(=O)O,inactive,inactive,–,–
CCc1cccc2c3c([nH]c12)C(CC)(CC(=O)O)OCC3 (configuration not stated),inactive,inactive,–,–
COc1ccc2c(c1)c(CC(=O)O)c(C)n2C(=O)c1ccc(Cl)cc1,inactive,inactive,–,–
O=C(CCCN1CCN(c2ccccn2)CC1)c1ccc(F)cc1,inactive,–,-24.8%,–
C[C@H](N)[C@H](O)c1cccc(O)c1,inactive,–,1.07%,–
C1CCN2C[C@@H]3C[C@@H](CN4CCCC[C@@H]34)[C@H]2C1,inactive,–,-16.5%,–
O=C(OCC(O)CO)c1ccccc1Nc1ccnc2c(C(F)(F)F)cccc12 (configuration not stated),inactive,inactive,–,–
CC(=O)Oc1ccc2c(c1)CC[C@@H]1[C@@H]2CC[C@]2(C)[C@@H](O)CC[C@@H]12,inactive,–,-11%,–
CN1CCCN=C1/C=C/c1cccs1,inactive,–,-29.2%,–
O=C1c2ccccc2C(=O)C1c1ccccc1,inactive,inactive,–,–

Compound,Potency [1],Potency [2],"activity change, negative = inhibition [2]","activity change, negative = cytotoxicity [1]"
C[C@@H](O)[C@H](N)C(=O)O,inactive,–,0.235% [at 27.1 µM],–
CCCc1ncc(C[n+]2ccccc2C)c(N)n1,inactive,–,0.0229%,–
NS(=O)(=O)c1ccc(N2CCCCS2(=O)=O)cc1,inactive,inactive,–,–
CCN[C@@H]1C[C@H](N)[C@@H](OC2OC(CN)=CCC2N)[C@H](O)[C@H]1O[C@H]1OC[C@](C)(O)[C@H](NC)[C@H]1O (some centres not stated),–,–,42.9% [at 0.702 µM],0.776% [at 0.702 µM] (inactive)
CC(C)[C@@H]1CC[C@@H](C)CC1=O,inactive,inactive,–,–
CCOCCn1c(N2CCCN(C)CC2)nc2ccccc21,inactive,–,-36.1%,–
CC1(C)S[C@@H]2[C@H](N=CN3CCCCCC3)C(=O)N2[C@H]1C(=O)O,inactive,–,0.13%,–
O=C(NC1CCN(CCc2c[nH]c3ccccc23)CC1)c1ccccc1,inactive,–,-25.8%,–
CCN(CCCCOC(=O)c1ccc(OC)c(OC)c1)C(C)Cc1ccc(OC)cc1 (configuration not stated),inactive,14.1 µM (active),–,–
CCOc1ccccc1O[C@H](c1ccccc1)[C@H]1CNCCO1,inactive,–,0.393%,–
O=C1OC(c2ccc(O)cc2)(c2ccc(O)cc2)c2ccccc21,inactive,inactive,–,–
Cc1[nH]c(C)c(Cl)c(=O)c1Cl,inactive,inactive,–,–
CC(C)(C)CC(=O)OCC(=O)[C@@]1(O)CC[C@H]2[C@@H]3CCC4=CC(=O)C=C[C@]4(C)[C@H]3[C@@H](O)C[C@@]21C,inactive,inactive,–,–
CCCNC(C)(C)COC(=O)c1ccccc1,inactive,–,3.38%,–
C[C@@H]1C[C@H]2[C@@H]3CCC4=CC(=O)C=C[C@]4(C)[C@@]3(F)[C@@H](O)C[C@]2(C)[C@@]1(O)C(=O)COC(=O)c1ccncc1,inactive,inactive,–,–
Cc1[nH]c(=O)c(C#N)cc1-c1ccc2nccn2c1,inactive,inactive,–,–
CC(=O)OCC(=O)NCCCOc1cccc(CN2CCCCC2)c1,inactive,inactive,–,–
CCC(CN)=C(c1ccccc1)c1ccccc1,inactive,–,2.6%,–
Cc1ccc(=O)n(-c2ccccc2)c1,inactive,inactive,–,–
CC(C(O)c1ccc(O)cc1)N1CCC(Cc2ccccc2)CC1 (configuration not stated),inactive,–,-24.3%,–
CN(C)CCCOC1(Cc2ccccc2)CCCCCC1,inactive,–,-0.0488%,–
CCC(=O)O[C@]1(C(=O)COC)[C@@H](C)C[C@H]2[C@@H]3CCC4=CC(=O)C=C[C@]4(C)C3(F)[C@@H](O)C[C@@]21C (some centres not stated),inactive,inactive,–,–
O=C(NN1CCCC1)NS(=O)(=O)c1ccc(Cl)cc1,inactive,inactive,–,–
